The list is not random: actives were taken first. Their share in the collection is about 0.8%.
FEN1 inhibitor: inhibitors of human flap endonuclease 1. P39748. Recombinant FEN1 flap cleavage, fluorescence, 15 min. Potency, µM (top dose mostly 114 µM), inactives show top-dose activity change, negative = inhibition, hits mostly inhibitors. actives 0.35% (n = 390,000). AID 588795; note: potency is the fitted concentration of half-maximal effect; nearly all actives have a fitted effect of over 65% in size
Target sequence (P39748 whole entry, looked up): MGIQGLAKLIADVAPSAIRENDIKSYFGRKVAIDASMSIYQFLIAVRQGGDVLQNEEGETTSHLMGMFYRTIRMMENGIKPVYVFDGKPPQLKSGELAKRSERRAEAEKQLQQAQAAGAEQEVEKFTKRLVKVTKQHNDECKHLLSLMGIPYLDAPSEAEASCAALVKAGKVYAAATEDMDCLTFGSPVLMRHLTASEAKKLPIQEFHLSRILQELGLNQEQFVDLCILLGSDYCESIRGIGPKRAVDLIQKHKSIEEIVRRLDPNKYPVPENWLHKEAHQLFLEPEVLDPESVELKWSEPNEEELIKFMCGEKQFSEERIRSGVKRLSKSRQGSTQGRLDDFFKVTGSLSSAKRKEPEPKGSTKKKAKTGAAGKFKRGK
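FEN1 at 10 nM preincubated with compounds 15 min at room temperature, then flap DNA substrate added at 50 nM final. Signal read at 0 and 15 min; concentration-response fitted with four-parameter Hill equation.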
TDP1 inh: TDP1 (human) enzyme inhibition; Q9NUW8; actives 0.28% (n = 350,000); recombinant TDP1, AlphaScreen DNA substrate cleavage; Potency, µM (series often up to 130 µM), inactives show top-dose activity change, negative = inhibition, most hits filed as inhibitors; note: potency is the fitted concentration of half-maximal effect; nearly all actives have a fitted effect of over 40% in size
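Enzyme-compound mixtures sat 15 min at room temperature, followed by a 5 min reaction with 15 nM final substrate and 10 min with AlphaScreen beads. Recombinant human Tdp1 was used at 1 nM final.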
PGK inhibitor: T. brucei PGK inhibition. Potency, µM (titrated, usually from 57.5 µM), inactives show at the top dose activity change, negative = inhibition, usual class: inhibitors. PGK/GAPDH coupled, Kinase-Glo luminescence, 60 min. P07378. actives 0.043% (n = 380,000); note: potency is the fitted concentration of half-maximal effect; nearly all actives have a fitted effect of over 60% in size
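Luminescent ATP detection (Kinase-Glo Plus) follows a 60-minute room-temperature incubation, with wells lacking PGK as controls. Buffer: 100 mM TEA (pH 7.6), 5 mM MgCl2, 0.01% Tween-20. Coupling enzyme GAPDH (100 nM final) supplies unstable 1,3-BPG in-well.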
APE1 inh: inhibitors of human APE1 endonuclease; recombinant APE1, TAMRA/BHQ-2 abasic DNA cleavage fluorescence; Potency, µM (series often up to 65.8 µM), for the others: top-dose activity change, negative = inhibition, actives largely listed as inhibitors; P27695; AID 2517; actives 0.35% (n = 350,000);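 note: potency is the fitted concentration of half-maximal effect; plate controls were vehicle for no effect and reference inhibitor for full effect; nearly all actives have a fitted effect of over 55% in size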
Target sequence (P27695 whole entry, looked up): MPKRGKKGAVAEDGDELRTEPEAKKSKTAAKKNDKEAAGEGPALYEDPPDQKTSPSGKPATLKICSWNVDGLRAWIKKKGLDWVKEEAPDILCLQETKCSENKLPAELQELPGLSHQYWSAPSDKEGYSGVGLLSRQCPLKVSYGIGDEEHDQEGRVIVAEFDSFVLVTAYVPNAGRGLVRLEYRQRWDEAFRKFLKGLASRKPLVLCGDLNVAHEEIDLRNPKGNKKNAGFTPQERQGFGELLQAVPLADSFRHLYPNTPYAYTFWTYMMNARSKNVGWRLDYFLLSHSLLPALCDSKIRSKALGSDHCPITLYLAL
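Compound pre-exposure to 0.75 nM APE1, 15 min at ambient temperature. Reaction initiated with 50 nM TAMRA/BHQ-2 THF substrate, read immediately in kinetic mode, 525 nm excitation, 598 nm emission.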
Tb PFK inh: blocks T. brucei phosphofructokinase | O15648 | T. brucei PFK, ADP-Glo luminescence | Potency, µM (titrated, usually from 57.5 µM), for the others: top-dose activity, negative = inhibition, most hits filed as inhibitors | actives 0.17% (n = 330,000);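 note: potency is the fitted concentration of half-maximal effect; 0% = uninhibited 1x PFK enzyme wells and -100% = no-enzyme wells; nearly all actives have a fitted effect of over 60% in size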
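1.25 nM PFK with 0.5 mM F6P and 0.1 mM ATP in 0.1 M TEA pH 8.0, 5 mM MgCl2, incubated 45 min at room temperature; ADP measured by ADP-Glo luminescence; compounds titrated up to 57 uM.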
PI4K2A inh: inhibitors of human PI4K2A. purified PI4K2A, ADP-Glo luminescence, 1 h; active compounds read low. activity change, negative = inhibition, % at 76.9 µM. actives 0.13% (n = 420,000). AID 1346378; in the data active = activity change below about -50%; inconclusive = mostly about -30% to -49%;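 note: -100% = wells without enzyme as full effect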
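In this quantitative HTS, ADP production by PI4K2A was quantified luminescently after 1 h at ambient temperature; 100 microM adenosine served as plate-quality control.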
Active calls of the source: *; i = inactive; ? = inconclusive; / = no result shown; [ ] = dose if it differs, or a comment. Unless noted, calls come from the whole dose curve; as a rule, active = well fitted curve in the direction sought with a large enough effect; inconclusive = small, poorly fitted or top-dose-only effect, or another doubt; inactive = no such curve, though single readings can be large; an effect the other way counts as inactive or inconclusive. Unless noted, % is set by controls: 0 for no effect and ±100 for the full control effect.

SMILES | FEN1 inhibitor | TDP1 inh | PGK inhibitor | APE1 inh | Tb PFK inh | PI4K2A inh
COc1cc(N)c2ncccc2c1Br | -19% | / | 3% | / | / | -52*
S=C(Nc1ccc(Cl)c(Cl)c1)Nc1nnc(-c2ccncc2)s1 | / | / | / | / | / | -13
Cc1cc(-c2ccc(N=Nc3c(S(=O)(=O)O)cc4cc(S(=O)(=O)O)cc(N)c4c3O)c(C)c2)ccc1N=Nc1c(S(=O)(=O)O)cc2cc(S(=O)(=O)O)cc(N)c2c1O | / | / | / | 0.47µM* | ? | /
O=C1c2c(O)cc(O)cc2O[C@@]12c1c(cc(O)c3c1O[C@H](c1ccc(O)cc1)[C@@H](O)C3)O[C@@H]2c1ccc(O)cc1 | 50µM* | 1% | -4% | -2% | -5% | -6
CCOC(=O)C1=C(C)N=c2s/c(=C\c3ccc(OCC(=O)O)cc3)c(=O)n2C1c1ccccc1OC (configuration not stated) | 79µM* | / | -6% | ? | -5% | 6
COc1ccc2cc3cc(C(=O)Nc4ccc(F)cc4)sc3nc2c1 | / | / | / | / | / | -4
CCOC(=O)CN1CCCC1=O | / | / | / | / | / | 3
Cc1ccc2nccnc2c1 | -6% | / | / | / | / | /
Cc1ccc(CN(C)c2ccc(N3CCN(C)CC3)cc2)cc1 | / | / | / | 17% | / | /
COc1ccc(CN2C(=O)c3ccccc3NC2c2ccc(OC)c(COc3ccc(NC(C)=O)cc3)c2)cc1 (configuration not stated) | / | 0% | / | / | / | /
O=S(=O)(O)c1cc(O)c2c(O)c(N=Nc3cc(Cl)ccc3O)c(S(=O)(=O)O)cc2c1 | ? | / | ? | 12µM* | ? | -53*
C[C@@H](CN1CC(=O)NC(=O)C1)N1CC(=O)NC(=O)C1 | / | / | / | / | / | -13
C=C1C=C(C(F)F)n2ncc(C(=O)Nc3ccc(C(C)CC)cc3)c2N1 (configuration not stated) | / | / | / | 40% | / | /
COC(=O)C[C@H]1c2ccccc2S(=O)(=O)N1c1ccc(N(C)C)cc1 | -1% | / | / | / | / | /
COc1cc(/C=C2\SC(=S)N(C(C(=O)O)c3ccccc3)C2=O)ccc1O (configuration not stated) | -26% | 4% | i | -11% | -23% | -1
O=C1CCCC2=C1C1(CCCC1)N=C(Nc1nc3cc(Cl)ccc3o1)N2 | / | 0% | / | / | / | /
CCc1ccc(S(=O)(=O)/N=C2\C=C(NS(=O)(=O)c3ccccc3)C(=O)c3ccccc32)cc1 | -20% | / | -6% | -10% | 0% | -50*
CC(C)(C)C(=O)Nc1ccc(C(=O)Nc2cccc(Oc3ccc(C(=O)O)c(C(=O)O)c3)c2)cc1 | 20% | 35µM* | -17% | ? | 21µM* | 1
CCOC(=O)N1CCC(N2Cc3cccc(C(=O)NCc4ccc(OC)cc4)c3C2=O)CC1 | / | 3% | / | 4% | ? | /
CCOc1cc(/C=C2\N=C(SCC)SC2=O)cc([N+](=O)[O-])c1OC(C)=O | ? | 1% | -21% | 2% | 4% | 7
Cc1ccc(C(=O)NCCSC(C)(C)C)cc1 | 0% | 2% | i | 4% | -4% | -59*
O=C(O)c1ccccc1-c1c2ccc(=O)cc-2oc2cc(O)ccc12 | / | 29% | / | 28µM* | / | /
C(=C\c1nc2ccccc2[nH]1)/c1ccccc1 | -5% | 5% | ? | 0% | -24% | -55*
CC(C)(C)n1ncc2c(=O)n(Cc3ccc(F)c(F)c3F)cnc21 | -1% | / | / | 4% | / | /
Cc1ccc2nc(CSc3nnc(-c4ccco4)n3-c3ccccc3)cc(=O)n2c1 | 2% | / | i | / | / | -2
SMILES | FEN1 inhibitor | TDP1 inh | PGK inhibitor | APE1 inh | Tb PFK inh | PI4K2A inh
O=C1CC(=O)N(CCc2ccccc2)C(=O)N1CCc1ccccc1 | ? | 1% | 8% | 3% | 0% | -65*
C=CCN1[C@H](CC(C)C)COc2cc(F)ccc2S1(=O)=O | / | / | / | / | / | -3
O=C1CCCC2=C1C1(CCC1)N=C(Nc1nc3ccccc3o1)N2 | / | 1% | / | / | / | /
NC(=O)c1cccnc1Oc1ccccc1 | 19% | 6% | 0% | 2% | 2% | 3
COc1ccc(-c2cc(=O)oc3c(O)c(O)ccc23)cc1 | -13% | / | ? | 13% | 6% | -4
Cc1ccc(-n2nc3c(N4CCC(C(=O)NCc5cccc(F)c5)CC4)nnc(C)c3c2C)cc1 | 20% | 40µM* | i | -1% | -21% | 2
Cc1ccnc2ccc(I)cc12 | 14% | / | / | / | / | /
Cc1cc(NS(=O)(=O)c2ccc(Nc3nc(-c4sc(N)nc4C)cs3)cc2)no1 | 56µM* | -11% | -8% | -5% | 1% | ?
COc1ccc(C2Nc3ccccc3C(=O)N2C2CCCC2)cc1COc1ccc(NC(C)=O)cc1 (configuration not stated) | / | -2% | / | / | / | /
C[n+]1c2cc(N)ccc2cc2ccc(N)cc21 (tested in a mixture with another compound) | / | / | / | 25µM* | / | -26
Nc1ccccc1OC1=NS(=O)(=O)c2ccccc21 | / | 2% | / | / | / | /
CCOc1cc(/C=C2\N=C(SC)SC2=O)cc([N+](=O)[O-])c1OC(C)=O | 50µM* | 8% | -6% | -9% | 6% | -16
Cc1ccccc1-c1nc(-c2ccccn2)no1 | 18% | 2% | ? | -1% | -22% | -51*
COc1ccc2c(=O)c3c(=O)n(Cc4ccco4)c(-c4ccco4)nc3oc2c1 | ? | 45µM* | -17% | ? | -5% | -17
CCC(C)[C@H](NC(=O)C1CCC(CNC(=O)[C@@H]2CCCN2C(=O)OC(C)(C)C)CC1)C(=O)O (some centres not stated) | -7% | / | 3% | 150µM* | -3% | 5
COc1ccccc1/C=C/C=c1\sc2nc(=O)c(Cc3ccccc3)nn2c1=O | 79µM* | / | -15% | ? | -4% | -13
CC(=O)Oc1cc(C(=O)OCC(=O)NC23CC4CC(CC(C4)C2)C3)cc(OC(C)=O)c1OC(C)=O | 14µM* | / | ? | / | / | -3
N#Cc1c([N+](=O)[O-])cc([N+](=O)[O-])cc1S(=O)(=O)Cc1ccccc1 | 79µM* | 5% | 2% | -7% | -19% | -4
